Results published in PubChem BioAssay AID1159580 (chemical genetic matrix, 2015).
Several values for one entry are separate records, joined by “and”; a condition that tells them apart may be missing. Equal values may be shown once. The whole screen tested about 5,500 compounds, of which about 2,000 (36%) were called active. About 18% were inconclusive and are not listed. Rule as the data show it: active = normalized growth mostly below about 0.91 (no sharp cut-off); inconclusive = no clear call, values can overlap the other calls; inactive = mostly above about 0.92. This is one part of the list.

Assay: chemical genetic growth profiling, strain panel (AID 1159580);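 also: tested at 20 µM; growth read once vehicle control cultures reached saturation at 30 °C; 1 = growth at the plate median or of vehicle wells; lower values mean less growth of the strain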
Settings: S. cerevisiae deletion strains, growth OD

## CCC(=O)O[C@H]1[C@H](O[C@@H]2[C@@H](C)[C@H](O[C@H]3C[C@@](C)(OC)[C@@H](O)[C@H](C)O3)[C@@H](C)C(=O)O[C@H](CC)[C@@](C)(O)[C@H](O)[C@@H](C)C(=O)[C@H](C)C[C@@]2(C)O)O[C@H](C)C[C@@H]1N(C)C
Locus YAL013W, strain DEP1, stronger effect = lower value
  normalized growth: 0.996 (inactive)
Locus YAL021C, strain ccr4, stronger effect = lower value
  normalized growth: 0.958 (inactive)
Locus YAL026C, strain drs2, stronger effect = lower value
  normalized growth: 0.942 (inactive)
Locus YAL030W, strain snc1, stronger effect = lower value
  normalized growth: 0.984 (inactive)
Locus YBL061C, strain skt5, stronger effect = lower value
  normalized growth: 0.973 (inactive)
Locus YBR009C, strain hhf1, stronger effect = lower value
  normalized growth: 0.797 (active)
Locus YBR021W, strain FUR4, stronger effect = lower value
  normalized growth: 0.232 (active)
Locus YBR023C, strain chs3, stronger effect = lower value
  normalized growth: 0.894 (active)
Locus YBR171W, strain sec66, stronger effect = lower value
  normalized growth: 1.01 (inactive)
Locus YBR229C, strain ROT2, stronger effect = lower value
  normalized growth: 1.02 (inactive)
Locus YBR231C, strain swc5, stronger effect = lower value
  normalized growth: 0.836 (active)
Locus YBR279W, strain paf1, stronger effect = lower value
  normalized growth: 0.911 (active)
Locus YCL011C, strain gbp2, stronger effect = lower value
  normalized growth: 0.823 (active)
Locus YCL016C, strain dcc1, stronger effect = lower value
  normalized growth: 0.912 (active)
Locus YCL029C, strain bik1, stronger effect = lower value
  normalized growth: 0.988 (inactive)
Locus YCL061C, strain MRC1, stronger effect = lower value
  normalized growth: 0.949 (inactive)
Locus YCL069W, strain vba3, stronger effect = lower value
  normalized growth: 0.899 (active)
Locus YCR088W, strain abp1, stronger effect = lower value
  normalized growth: 1.02 (inactive)
Locus YDL005C, strain med2, stronger effect = lower value
  normalized growth: 0.984 (inactive)
Locus YDL035C, strain GPR1, stronger effect = lower value
  normalized growth: 0.915 (inactive)
Locus YDL040C, strain nat1, stronger effect = lower value
  normalized growth: 1.01 (inactive)
Locus YDL074C, strain BRE1, stronger effect = lower value
  normalized growth: 0.809 (inactive)
Locus YDL101C, strain DUN1, stronger effect = lower value
  normalized growth: 0.959 (inactive)
Locus YDL134C, strain PPH21, stronger effect = lower value
  normalized growth: 0.91 (inactive)
Locus YDL185W, strain tfp1, stronger effect = lower value
  normalized growth: 1.01 (inactive)
Locus YDL192W, strain arf1, stronger effect = lower value
  normalized growth: 1 (inactive)
Locus YDR001C, strain nth1, stronger effect = lower value
  normalized growth: 1.02 (inactive)
Locus YDR069C, strain doa4, stronger effect = lower value
  normalized growth: 1.04 (inactive)
Locus YDR101C, strain arx1, stronger effect = lower value
  normalized growth: 1 (inactive)
Locus YDR137W, strain rgp1, stronger effect = lower value
  normalized growth: 1.18 [resistant] (active)
Locus YDR159W, strain sac3, stronger effect = lower value
  normalized growth: 0.826 (active)
Locus YDR162C, strain NBP2, stronger effect = lower value
  normalized growth: 0.944 (inactive)
Locus YDR195W, strain ref2
  normalized growth: 1.22 [resistant] (active)
Locus YDR297W, strain sur2, stronger effect = lower value
  normalized growth: 0.942 (inactive)
Locus YDR318W, strain mcm21, stronger effect = lower value
  normalized growth: 0.99 (inactive)
Locus YDR334W, strain swr1, stronger effect = lower value
  normalized growth: 0.957 (inactive)
Locus YDR335W, strain msn5, stronger effect = lower value
  normalized growth: 0.877 (active)
Locus YDR388W, stronger effect = lower value
  normalized growth: 0.972 (inactive)
Locus YDR392W, strain spt3, stronger effect = lower value
  normalized growth: 0.292 (active)
Locus YDR502C, strain sam2, stronger effect = lower value
  normalized growth: 1.01 (inactive)
Locus YEL003W, strain gim4, stronger effect = lower value
  normalized growth: 0.862 (active)
Locus YEL037C, strain rad23, stronger effect = lower value
  normalized growth: 0.971 (inactive)
Locus YEL061C, strain CIN8 (second series), stronger effect = lower value
  normalized growth: 0.875 (active)
Locus YEL061C, strain CIN8, stronger effect = lower value
  normalized growth: 0.97 (inactive)
Locus YER015W, strain faa2, stronger effect = lower value
  normalized growth: 0.975 (inactive)
Locus YER016W, strain bim1, stronger effect = lower value
  normalized growth: 0.965 (inactive)
Locus YER110C, stronger effect = lower value
  normalized growth: 0.967 (inactive)
Locus YER111C, strain swi4, stronger effect = lower value
  normalized growth: 0.867 (active)
Locus YER155C, strain BEM2 (second series), stronger effect = lower value
  normalized growth: 0.32 (active)
Locus YER155C, strain BEM2, stronger effect = lower value
  normalized growth: 1.03 (inactive)
Locus YER167W, strain BCK2, stronger effect = lower value
  normalized growth: 0.971 (inactive)
Locus YFR010W, strain ubp6, stronger effect = lower value
  normalized growth: 0.911 (inactive)
Locus YGL078C, strain dbp3, stronger effect = lower value
  normalized growth: 0.995 (inactive)
Locus YGL086W, strain mad1, stronger effect = lower value
  normalized growth: 0.994 (inactive)
Locus YGL167C, strain pmr1, stronger effect = lower value
  normalized growth: 1 (inactive)
Locus YGL173C, strain kem1, stronger effect = lower value
  normalized growth: 0.938 (inactive)
Locus YGL227W, strain vid30, stronger effect = lower value
  normalized growth: 1.01 (inactive)
Locus YGL240W, strain doc1, stronger effect = lower value
  normalized growth: 0.731 (active)
Locus YGL248W, strain PDE1, stronger effect = lower value
  normalized growth: 0.918 (inactive)
Locus YGL253W, strain hxk2, stronger effect = lower value
  normalized growth: 0.671 (active)
Locus YGR078C, strain PAC10, stronger effect = lower value
  normalized growth: 0.797 (active)
Locus YGR135W, strain pre9, stronger effect = lower value
  normalized growth: 0.92 (inactive)
Locus YGR252W, strain gcn5, stronger effect = lower value
  normalized growth: 0.695 (active)
Locus YHR013C, strain ard1, stronger effect = lower value
  normalized growth: 0.722 (active)
Locus YHR027C, strain rpn1, stronger effect = lower value
  normalized growth: 1 (inactive)
Locus YHR030C, strain SLT2, stronger effect = lower value
  normalized growth: 1.02 (inactive) and 0.875 (inactive)
Locus YHR079C, strain IRE1 (second series), stronger effect = lower value
  normalized growth: 1.01 (inactive)
Locus YHR079C, strain IRE1, stronger effect = lower value
  normalized growth: 0.874 (inactive)
Locus YHR094C, strain hxt1, stronger effect = lower value
  normalized growth: 1.01 (inactive)
Locus YHR129C, strain ARP1, stronger effect = lower value
  normalized growth: 0.99 (inactive)
Locus YHR142W, strain chs7, stronger effect = lower value
  normalized growth: 0.7 (active)
Locus YHR200W, strain rpn10, stronger effect = lower value
  normalized growth: 1.01 (inactive)
Locus YIL066C, strain RNR3, stronger effect = lower value
  normalized growth: 0.8 (active)
Locus YIL073C, strain SPO22, stronger effect = lower value
  normalized growth: 1.05 (inactive)
Locus YIL125W, strain kgd1, stronger effect = lower value
  normalized growth: 1.02 (inactive)
Locus YIR030C, strain dcg1, stronger effect = lower value
  normalized growth: 1.02 (inactive)
Locus YJL092W, strain hpr5, stronger effect = lower value
  normalized growth: 1.01 (inactive)
Locus YJL095W, strain BCK1 (second series), stronger effect = lower value
  normalized growth: 0.993 (inactive)
Locus YJL095W, strain BCK1, stronger effect = lower value
  normalized growth: 0.975 (inactive) and 0.864 (active)
Locus YJL115W, strain asf1, stronger effect = lower value
  normalized growth: 1.03 (inactive)
Locus YJL129C, strain trk1, stronger effect = lower value
  normalized growth: 0.7 (active)
Locus YJL134W, strain LCB3, stronger effect = lower value
  normalized growth: 1.02 (inactive)
Locus YJL154C, strain vps35, stronger effect = lower value
  normalized growth: 1.01 (inactive)
Locus YJL164C, strain tpk1, stronger effect = lower value
  normalized growth: 0.832 (active)
Locus YJL166W, strain qcr8, stronger effect = lower value
  normalized growth: 0.813 (active)
Locus YJL168C, strain set2, stronger effect = lower value
  normalized growth: 1.01 (inactive)
Locus YJL187C, strain SWE1 (second series), stronger effect = lower value
  normalized growth: 0.967 (inactive)
Locus YJR043C, strain POL32, stronger effect = lower value
  normalized growth: 0.832 (active)
